Source: the supplement of paper PMC11732987, “Enantioselective OTUD7B fragment discovery through chemoproteomics screening and high-throughput optimisation” (Communications Chemistry, 2025)

How the values were obtained:
Test in all cases: log2 ratio of Biotin-Ahx-Ub-VS probe labelling (fragment/DMSO); higher = less target engagement (more negative = stronger competition), active = hit call of the paper (q ≤ 0.05, log2 ratio ≤ -1)
Settings in all cases: compound concentration: 200 uM; treatment time: 3 h
USP34 = USP34 (UniProt Q70CQ2)
Summary of the method: (§1)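 Triplicate samples of HEK293T lysate, 495 µg each, received fragment at 200 µM or vehicle for 3 h, followed by Biotin-Ahx-Ub-VS (0.5 µM final) for 1 h. After NeutrAvidin enrichment of labelled DUBs and LysC/trypsin digestion, peptides were run by diaPASEF LC-MS/MS. The values are average log2 fragment/vehicle ratios from global-median-normalised Spectronaut label-free quantities, tested by unpaired t-test on proteins having ≥2 unique peptides.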

USP36 = target: T1, USP36 (UniProt Q9P275)
T1 sequence (whole entry): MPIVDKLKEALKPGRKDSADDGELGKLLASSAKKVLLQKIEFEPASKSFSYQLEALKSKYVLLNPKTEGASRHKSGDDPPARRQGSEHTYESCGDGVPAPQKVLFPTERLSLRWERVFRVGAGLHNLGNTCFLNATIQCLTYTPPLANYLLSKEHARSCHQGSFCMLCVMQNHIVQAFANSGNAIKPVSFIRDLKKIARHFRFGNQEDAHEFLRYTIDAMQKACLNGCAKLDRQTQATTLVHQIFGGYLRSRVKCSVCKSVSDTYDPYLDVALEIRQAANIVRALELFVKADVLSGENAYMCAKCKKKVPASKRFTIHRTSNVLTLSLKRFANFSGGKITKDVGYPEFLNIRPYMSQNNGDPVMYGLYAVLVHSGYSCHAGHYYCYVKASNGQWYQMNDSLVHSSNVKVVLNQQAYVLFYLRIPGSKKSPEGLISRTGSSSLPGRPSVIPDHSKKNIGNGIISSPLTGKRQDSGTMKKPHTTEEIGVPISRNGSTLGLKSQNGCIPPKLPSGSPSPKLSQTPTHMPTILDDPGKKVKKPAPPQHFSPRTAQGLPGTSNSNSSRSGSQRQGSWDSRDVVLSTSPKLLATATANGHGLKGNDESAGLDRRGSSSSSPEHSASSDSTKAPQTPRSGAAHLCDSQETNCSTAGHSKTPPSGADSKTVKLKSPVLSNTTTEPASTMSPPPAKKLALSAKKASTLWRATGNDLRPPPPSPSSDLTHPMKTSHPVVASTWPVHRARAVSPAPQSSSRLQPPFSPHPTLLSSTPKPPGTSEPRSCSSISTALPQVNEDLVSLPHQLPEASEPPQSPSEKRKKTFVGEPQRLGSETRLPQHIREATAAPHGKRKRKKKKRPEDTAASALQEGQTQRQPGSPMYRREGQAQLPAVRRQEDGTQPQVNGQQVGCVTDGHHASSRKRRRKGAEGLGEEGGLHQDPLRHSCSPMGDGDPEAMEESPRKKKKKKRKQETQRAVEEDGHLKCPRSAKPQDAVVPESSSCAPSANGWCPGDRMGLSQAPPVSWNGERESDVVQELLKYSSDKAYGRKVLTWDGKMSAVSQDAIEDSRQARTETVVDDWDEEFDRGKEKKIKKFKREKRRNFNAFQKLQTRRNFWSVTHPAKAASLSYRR
Summary of the method: as §1

USP38 = target: T2, USP38 (UniProt Q8NB14)
T2 sequence (whole entry): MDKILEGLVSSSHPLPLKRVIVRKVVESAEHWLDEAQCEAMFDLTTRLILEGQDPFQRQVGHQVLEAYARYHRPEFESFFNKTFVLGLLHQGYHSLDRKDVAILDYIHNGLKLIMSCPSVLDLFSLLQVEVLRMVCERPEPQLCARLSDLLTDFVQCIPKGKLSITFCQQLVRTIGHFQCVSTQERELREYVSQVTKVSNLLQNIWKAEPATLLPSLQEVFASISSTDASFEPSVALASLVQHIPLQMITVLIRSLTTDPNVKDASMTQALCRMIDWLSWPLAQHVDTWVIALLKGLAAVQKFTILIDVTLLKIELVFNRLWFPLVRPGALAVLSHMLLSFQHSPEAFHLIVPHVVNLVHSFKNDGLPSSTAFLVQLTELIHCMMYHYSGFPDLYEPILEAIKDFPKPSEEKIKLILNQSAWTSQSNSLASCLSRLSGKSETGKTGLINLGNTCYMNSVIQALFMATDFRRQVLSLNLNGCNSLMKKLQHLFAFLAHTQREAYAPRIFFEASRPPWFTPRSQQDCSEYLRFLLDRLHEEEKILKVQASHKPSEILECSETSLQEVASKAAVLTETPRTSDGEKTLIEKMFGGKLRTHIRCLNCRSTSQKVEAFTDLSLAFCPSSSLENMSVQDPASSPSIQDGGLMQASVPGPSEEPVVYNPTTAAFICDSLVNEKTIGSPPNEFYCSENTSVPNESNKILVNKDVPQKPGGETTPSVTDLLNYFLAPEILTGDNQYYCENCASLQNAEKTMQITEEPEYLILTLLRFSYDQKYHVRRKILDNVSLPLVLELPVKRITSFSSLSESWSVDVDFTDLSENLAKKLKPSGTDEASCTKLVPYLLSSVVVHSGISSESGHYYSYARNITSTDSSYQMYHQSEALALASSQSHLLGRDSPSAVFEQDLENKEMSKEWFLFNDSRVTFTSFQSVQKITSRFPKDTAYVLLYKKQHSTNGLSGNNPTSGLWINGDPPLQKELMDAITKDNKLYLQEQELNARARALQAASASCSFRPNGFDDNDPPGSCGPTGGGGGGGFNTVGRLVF
Summary of the method: as §1

USP39 = target: T3, USP39 (UniProt Q53GS9)
T3 sequence (whole entry): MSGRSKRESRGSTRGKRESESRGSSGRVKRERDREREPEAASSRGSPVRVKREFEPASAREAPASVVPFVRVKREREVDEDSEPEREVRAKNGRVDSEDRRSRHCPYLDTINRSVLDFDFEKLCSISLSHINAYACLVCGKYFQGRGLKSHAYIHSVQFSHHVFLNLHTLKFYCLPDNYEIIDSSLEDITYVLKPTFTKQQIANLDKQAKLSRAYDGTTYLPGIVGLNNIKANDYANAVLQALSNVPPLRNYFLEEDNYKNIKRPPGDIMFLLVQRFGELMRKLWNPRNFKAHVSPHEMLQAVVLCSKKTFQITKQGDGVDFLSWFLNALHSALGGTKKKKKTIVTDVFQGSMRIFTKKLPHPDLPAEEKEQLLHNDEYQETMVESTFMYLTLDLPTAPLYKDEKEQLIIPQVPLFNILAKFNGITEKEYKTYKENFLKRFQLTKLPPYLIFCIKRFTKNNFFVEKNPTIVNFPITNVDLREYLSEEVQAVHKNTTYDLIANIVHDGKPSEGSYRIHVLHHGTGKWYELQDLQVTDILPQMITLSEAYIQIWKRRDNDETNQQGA
Summary of the method: as §1

USP4 = target: T4, USP4 (UniProt Q13107)
T4 sequence (whole entry): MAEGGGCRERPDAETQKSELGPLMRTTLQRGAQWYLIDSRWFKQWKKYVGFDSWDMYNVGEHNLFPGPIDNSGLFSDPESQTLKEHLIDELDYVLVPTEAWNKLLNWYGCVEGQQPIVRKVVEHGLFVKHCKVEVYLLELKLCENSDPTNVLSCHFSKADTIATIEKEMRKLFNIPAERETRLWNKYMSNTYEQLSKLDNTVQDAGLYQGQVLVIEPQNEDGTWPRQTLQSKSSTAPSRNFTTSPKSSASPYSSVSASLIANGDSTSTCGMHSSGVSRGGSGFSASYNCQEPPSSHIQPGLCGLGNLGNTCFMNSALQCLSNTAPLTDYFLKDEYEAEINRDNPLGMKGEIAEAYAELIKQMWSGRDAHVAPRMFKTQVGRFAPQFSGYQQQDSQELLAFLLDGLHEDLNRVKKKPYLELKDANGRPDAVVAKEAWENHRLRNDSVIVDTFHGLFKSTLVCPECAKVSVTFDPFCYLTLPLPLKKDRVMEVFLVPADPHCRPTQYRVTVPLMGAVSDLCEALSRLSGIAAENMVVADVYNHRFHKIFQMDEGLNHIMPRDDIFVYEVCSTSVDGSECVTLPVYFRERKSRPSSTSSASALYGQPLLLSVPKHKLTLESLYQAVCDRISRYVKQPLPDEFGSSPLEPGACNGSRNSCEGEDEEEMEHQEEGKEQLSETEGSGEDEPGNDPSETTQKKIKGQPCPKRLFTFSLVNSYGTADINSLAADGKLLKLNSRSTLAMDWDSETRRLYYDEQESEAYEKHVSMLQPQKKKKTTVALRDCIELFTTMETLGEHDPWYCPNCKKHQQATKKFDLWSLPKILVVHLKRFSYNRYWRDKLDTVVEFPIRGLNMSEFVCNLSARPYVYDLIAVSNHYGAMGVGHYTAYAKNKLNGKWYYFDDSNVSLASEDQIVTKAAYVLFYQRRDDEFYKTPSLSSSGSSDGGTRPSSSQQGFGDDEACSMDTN
Summary of the method: as §1

Measured: log2 ratio of Biotin-Ahx-Ub-VS probe labelling

USP34, sequence (Q70CQ2 whole entry, the tested form may be a part): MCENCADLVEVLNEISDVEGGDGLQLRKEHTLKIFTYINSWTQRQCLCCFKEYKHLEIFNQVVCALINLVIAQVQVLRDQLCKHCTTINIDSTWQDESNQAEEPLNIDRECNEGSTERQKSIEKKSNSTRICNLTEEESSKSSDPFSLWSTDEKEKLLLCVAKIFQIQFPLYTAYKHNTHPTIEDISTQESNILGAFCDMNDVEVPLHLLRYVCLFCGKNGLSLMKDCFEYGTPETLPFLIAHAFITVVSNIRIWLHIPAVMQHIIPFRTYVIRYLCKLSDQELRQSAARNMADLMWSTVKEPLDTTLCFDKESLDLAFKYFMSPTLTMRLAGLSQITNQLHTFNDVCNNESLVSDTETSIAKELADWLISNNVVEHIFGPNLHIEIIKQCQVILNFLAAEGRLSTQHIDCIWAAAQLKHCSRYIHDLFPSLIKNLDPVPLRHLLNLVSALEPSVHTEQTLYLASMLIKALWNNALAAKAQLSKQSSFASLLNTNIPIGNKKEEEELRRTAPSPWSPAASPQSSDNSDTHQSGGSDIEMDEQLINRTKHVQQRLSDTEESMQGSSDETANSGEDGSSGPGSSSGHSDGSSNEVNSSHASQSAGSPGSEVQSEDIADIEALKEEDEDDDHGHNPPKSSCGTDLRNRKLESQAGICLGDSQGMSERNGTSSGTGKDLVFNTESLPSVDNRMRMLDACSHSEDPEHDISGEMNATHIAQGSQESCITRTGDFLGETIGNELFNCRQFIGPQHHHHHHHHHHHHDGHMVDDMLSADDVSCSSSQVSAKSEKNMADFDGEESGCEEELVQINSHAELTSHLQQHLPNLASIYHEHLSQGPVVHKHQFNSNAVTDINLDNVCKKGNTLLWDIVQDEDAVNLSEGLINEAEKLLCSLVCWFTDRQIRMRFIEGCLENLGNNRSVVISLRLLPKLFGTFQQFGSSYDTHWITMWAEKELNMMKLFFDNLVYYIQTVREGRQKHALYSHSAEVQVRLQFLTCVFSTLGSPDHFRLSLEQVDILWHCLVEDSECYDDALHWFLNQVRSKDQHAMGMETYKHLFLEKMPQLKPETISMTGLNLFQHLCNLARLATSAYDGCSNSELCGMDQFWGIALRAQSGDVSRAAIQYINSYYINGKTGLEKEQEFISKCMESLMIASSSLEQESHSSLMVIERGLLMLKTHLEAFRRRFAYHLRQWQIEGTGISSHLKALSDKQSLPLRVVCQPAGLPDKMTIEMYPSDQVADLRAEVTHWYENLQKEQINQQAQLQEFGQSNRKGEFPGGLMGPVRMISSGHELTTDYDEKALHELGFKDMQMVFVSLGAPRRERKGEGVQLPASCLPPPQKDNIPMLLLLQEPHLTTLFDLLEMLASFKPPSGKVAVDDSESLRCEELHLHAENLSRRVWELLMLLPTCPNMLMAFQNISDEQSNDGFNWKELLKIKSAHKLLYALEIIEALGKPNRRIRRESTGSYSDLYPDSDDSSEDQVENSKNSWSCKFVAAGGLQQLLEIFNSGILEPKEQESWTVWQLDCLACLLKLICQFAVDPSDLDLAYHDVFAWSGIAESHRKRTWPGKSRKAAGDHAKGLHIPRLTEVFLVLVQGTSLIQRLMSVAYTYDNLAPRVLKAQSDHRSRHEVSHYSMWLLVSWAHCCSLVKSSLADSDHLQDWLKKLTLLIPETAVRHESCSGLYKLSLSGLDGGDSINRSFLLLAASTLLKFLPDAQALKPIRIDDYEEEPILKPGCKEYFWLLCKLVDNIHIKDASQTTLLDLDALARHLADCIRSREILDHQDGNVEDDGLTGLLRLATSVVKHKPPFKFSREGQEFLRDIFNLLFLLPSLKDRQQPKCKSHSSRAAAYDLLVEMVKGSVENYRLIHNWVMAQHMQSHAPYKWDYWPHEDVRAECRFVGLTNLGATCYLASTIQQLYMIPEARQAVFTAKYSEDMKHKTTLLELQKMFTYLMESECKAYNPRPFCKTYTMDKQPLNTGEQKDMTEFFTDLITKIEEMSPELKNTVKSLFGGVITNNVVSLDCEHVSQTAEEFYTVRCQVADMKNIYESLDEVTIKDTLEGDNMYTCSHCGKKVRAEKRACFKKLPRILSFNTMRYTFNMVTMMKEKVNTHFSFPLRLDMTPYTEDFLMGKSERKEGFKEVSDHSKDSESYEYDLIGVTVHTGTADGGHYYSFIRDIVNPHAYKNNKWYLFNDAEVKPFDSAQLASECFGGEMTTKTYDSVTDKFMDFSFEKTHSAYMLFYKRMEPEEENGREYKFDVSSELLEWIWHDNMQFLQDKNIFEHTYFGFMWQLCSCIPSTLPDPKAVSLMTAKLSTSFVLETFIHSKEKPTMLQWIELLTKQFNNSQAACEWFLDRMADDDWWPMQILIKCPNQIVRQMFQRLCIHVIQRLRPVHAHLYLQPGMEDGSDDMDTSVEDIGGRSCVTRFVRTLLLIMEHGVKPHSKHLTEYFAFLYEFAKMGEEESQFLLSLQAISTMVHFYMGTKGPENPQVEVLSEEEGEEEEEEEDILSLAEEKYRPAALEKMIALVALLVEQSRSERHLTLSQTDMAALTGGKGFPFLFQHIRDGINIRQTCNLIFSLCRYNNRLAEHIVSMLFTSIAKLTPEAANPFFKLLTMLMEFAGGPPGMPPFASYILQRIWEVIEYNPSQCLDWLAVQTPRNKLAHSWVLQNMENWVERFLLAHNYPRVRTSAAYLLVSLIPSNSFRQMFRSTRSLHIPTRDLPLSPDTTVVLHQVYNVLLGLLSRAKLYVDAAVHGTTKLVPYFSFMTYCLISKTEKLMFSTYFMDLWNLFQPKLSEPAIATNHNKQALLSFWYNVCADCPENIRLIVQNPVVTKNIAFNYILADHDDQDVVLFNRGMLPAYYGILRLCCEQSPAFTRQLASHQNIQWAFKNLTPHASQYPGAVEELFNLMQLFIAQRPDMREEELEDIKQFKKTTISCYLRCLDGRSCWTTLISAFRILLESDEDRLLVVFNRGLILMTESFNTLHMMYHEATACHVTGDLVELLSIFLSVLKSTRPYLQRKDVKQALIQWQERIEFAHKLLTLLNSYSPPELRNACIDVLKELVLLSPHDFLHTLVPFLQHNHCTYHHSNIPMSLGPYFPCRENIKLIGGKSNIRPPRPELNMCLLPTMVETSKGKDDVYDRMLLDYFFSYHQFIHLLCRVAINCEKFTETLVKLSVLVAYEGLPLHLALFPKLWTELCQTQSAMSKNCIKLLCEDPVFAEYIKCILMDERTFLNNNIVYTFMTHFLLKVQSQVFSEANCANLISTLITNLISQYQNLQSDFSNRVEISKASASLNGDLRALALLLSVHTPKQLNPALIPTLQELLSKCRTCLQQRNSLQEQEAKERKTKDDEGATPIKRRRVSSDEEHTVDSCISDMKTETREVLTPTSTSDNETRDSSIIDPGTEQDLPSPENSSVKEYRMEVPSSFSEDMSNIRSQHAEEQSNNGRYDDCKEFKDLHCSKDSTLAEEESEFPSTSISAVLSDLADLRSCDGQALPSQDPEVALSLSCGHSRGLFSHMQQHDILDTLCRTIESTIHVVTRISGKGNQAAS

Cc1cccnc1NC(=O)C1CCN(C(=O)CCl)CC1.Cl
inactive: USP34 -0.124 | USP36 -0.102 | USP38 -0.157 | USP39 0.0484 | USP4 0.0404
